This is an account of results in PubChem BioAssay.

Usually viability stands for a read-out of living cells in per cent, often relative to untreated cells.

The source made the active and inactive calls.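 How the source made its calls: active means normalized viability below 100% at a tested concentration; inactive means the rest.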

One assay is described as follows: drug combination growth inhibition, ovarian cancer – cell-based, oncology-focused library, rucaparib conditional, profiling panel (AID 1508598). Conditions: patient-derived ovarian cancer cells, CellTiter-Glo viability, 144 h; at 0.313 µM; OCI-P5x cells; with rucaparib 20 µM; active compounds read low; 100% = cells with rucaparib alone. Background: Cellular ATP, detected with luciferase, serves as a proxy for viable cell number.
With `O=C(CCCCCCC(=O)Nc1ccc([C@H]2O[C@@H](CSc3nc(-c4ccccc4)c(-c4ccccc4)o3)C[C@@H](c3ccc(CO)cc3)O2)cc1)NO`, the viability is 104% (inactive).

As to `CNC(=O)c1cc(Oc2ccc(NC(=O)Nc3ccc(Cl)c(C(F)(F)F)c3)c(F)c2)ccn1`, the viability was 115% (inactive).

For the compound `CS(=O)(=O)N1CCc2c(-c3cnc(N)nc3)nc(N3CCOCC3)nc21`, the viability was 109% (inactive).

As to `Nc1ccn([C@@H]2O[C@H](CO)[C@@H](O)C2(F)F)c(=O)n1`, the viability is 58.9% (active).

In the case of `CNC(=O)c1cc(COc2nnc(Nc3ccc(Cl)cc3)c3ccoc23)ccn1`, the viability was 103% (inactive).

The assay is the same for the next values; noted with them: patient-derived ovarian cancer cells, CellTiter-Glo viability, 144 h; at 0.313 µM; OCI-P5x cells; without rucaparib; active compounds read low.
Turning to `O=C(CCCCCCC(=O)Nc1ccc([C@H]2O[C@@H](CSc3nc(-c4ccccc4)c(-c4ccccc4)o3)C[C@@H](c3ccc(CO)cc3)O2)cc1)NO`, the viability was 109% (inactive).

On to `CNC(=O)c1cc(Oc2ccc(NC(=O)Nc3ccc(Cl)c(C(F)(F)F)c3)c(F)c2)ccn1`, for which the viability was 117% (inactive).

Take `CS(=O)(=O)N1CCc2c(-c3cnc(N)nc3)nc(N3CCOCC3)nc21`: the viability is 107% (inactive).

As to `Nc1ccn([C@@H]2O[C@H](CO)[C@@H](O)C2(F)F)c(=O)n1`, the viability is 22.7% (active).

`CNC(=O)c1cc(COc2nnc(Nc3ccc(Cl)cc3)c3ccoc23)ccn1`: the viability was 111% (inactive).

Staying with this assay, now noted: patient-derived ovarian cancer cells, CellTiter-Glo viability, 144 h; at 1.25 µM; OCI-C5x cells; with rucaparib 10 µM; active compounds read low; 100% = cells with rucaparib alone.
For the compound `O=C(CCCCCCC(=O)Nc1ccc([C@H]2O[C@@H](CSc3nc(-c4ccccc4)c(-c4ccccc4)o3)C[C@@H](c3ccc(CO)cc3)O2)cc1)NO`, the viability is 110% (inactive).

Take `CNC(=O)c1cc(Oc2ccc(NC(=O)Nc3ccc(Cl)c(C(F)(F)F)c3)c(F)c2)ccn1`: the viability is 107% (inactive).

On to `CS(=O)(=O)N1CCc2c(-c3cnc(N)nc3)nc(N3CCOCC3)nc21`, for which the viability is 75.9% (active).

Turning to `Nc1ccn([C@@H]2O[C@H](CO)[C@@H](O)C2(F)F)c(=O)n1`, the viability was 33.1% (active).

Turning to `CNC(=O)c1cc(COc2nnc(Nc3ccc(Cl)cc3)c3ccoc23)ccn1`, the viability was 106% (inactive).

The assay is the same for the next values; noted with them: patient-derived ovarian cancer cells, CellTiter-Glo viability, 144 h; at 1.25 µM; OCI-C5x cells; without rucaparib; active compounds read low.
`O=C(CCCCCCC(=O)Nc1ccc([C@H]2O[C@@H](CSc3nc(-c4ccccc4)c(-c4ccccc4)o3)C[C@@H](c3ccc(CO)cc3)O2)cc1)NO`: the viability was 139% (inactive).

Regarding `CNC(=O)c1cc(Oc2ccc(NC(=O)Nc3ccc(Cl)c(C(F)(F)F)c3)c(F)c2)ccn1`, the viability was 104% (inactive).

Regarding `CS(=O)(=O)N1CCc2c(-c3cnc(N)nc3)nc(N3CCOCC3)nc21`, the viability was 118% (inactive).

With `Nc1ccn([C@@H]2O[C@H](CO)[C@@H](O)C2(F)F)c(=O)n1`, the viability was 30.2% (active).

Turning to `CNC(=O)c1cc(COc2nnc(Nc3ccc(Cl)cc3)c3ccoc23)ccn1`, the viability was 114% (inactive).
